{
  "source": "paper PMC5540273",
  "about": "(PLoS ONE, 2017);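 also: KINOMEscan kinase panel screen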",
  "data": [
    {"tested_on": "CLK2", "settings": "concentration: 1 μM, replicates: in singlicate; n = 1", "units": {"%Inh": "%"}, "values": [
      {"smiles": "COc1cc(Nc2nccc(N3CCC(NC(=O)C4COc5ccccc5O4)C3)n2)cc(OC)c1OC", "note": "(centres unmarked) [GSK1379761]", "%Inh": 0},
      {"smiles": "CC(C)(C)c1ccc(C(=O)Nc2cn3cc(-c4ccccc4)ccc3n2)cc1", "%Inh": 7},
      {"smiles": "CN1C(=O)C(Nc2ccccc2)=C(c2ccccc2)C1=O", "note": "[SB-300079]", "%Inh": 18},
      {"smiles": "CCC(=O)c1c(-c2ccccc2)c2cc(Cl)ccc2c(=O)n1Cc1ccc(C(=O)O)cc1", "%Inh": 0},
      {"smiles": "CCS(=O)c1ccc(-c2coc3ccc(-c4nnc(C)o4)cc23)cc1", "note": "(centres unmarked)", "%Inh": 0},
      {"smiles": "COc1cc(Nc2nccc(N3CCC(NC(=O)C(C)c4ccc(Cl)cc4)C3)n2)cc(OC)c1OC", "note": "(centres unmarked) [GSK1379757]", "%Inh": 0},
      {"smiles": "COc1cccc(-n2cnc3c(N)ncnc32)c1", "note": "[SKF-97416]", "%Inh": 3},
      {"smiles": "OCCCNc1nccc(-c2c(-c3cccc(C(F)(F)F)c3)nn3cc(C(F)(F)F)ccc23)n1", "note": "[GW630813]", "%Inh": 0},
      {"smiles": "COc1cc2nccc(Nc3cccc(Oc4ccccc4)c3)c2cc1OC.Cl", "note": "[GW284543]", "%Inh": 0},
      {"smiles": "CN(C)c1cc(-c2ccc3c(N)n[nH]c3c2)nc(N)n1", "note": "[GSK2219329]", "%Inh": 12},
      {"smiles": "Cl.NS(=O)(=O)c1cccc(Nc2cc(-c3ccc(F)cc3)n[nH]2)c1", "note": "[GW824645]", "%Inh": 0},
      {"smiles": "Nc1nc(N)c2nc(-c3ccccc3)[nH]c2n1", "note": "[SKF-12778]", "%Inh": 11},
      {"smiles": "COc1cc2ncn(-c3cc(OCc4ccc(S(C)(=O)=O)cc4)c(C(N)=O)s3)c2cc1OC", "note": "[GW869979]", "%Inh": 1},
      {"smiles": "COc1ccc(-c2cc3c(C)nc(N)nc3n([C@H]3CC[C@H](OCCO)CC3)c2=O)cn1", "%Inh": 0}
    ]}
  ]
}
